This is part of a sample that, as a whole, favours compounds with a hit. Of some 83,000 tested, about 20% had one in any assay.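 The test compound was applied at a single concentration to cells in 96-well plates for 48 hours, and percent growth was recorded.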 Values without a mark were called inactive. Calls of active or inactive are those of the source. Rule for the calls: active = growth percent below 10; inactive = the rest.

We go through 8 compounds from PubChem BioAssay (NCI).

Some test systems named below: NCI-H23 lung; NCI-H226 lung; NCI-H322M lung; HOP-62 NSCLC; NCI-H460 lung; HOP-92 NSCLC; NCI-H522 lung; 786-0 renal; COLO 205 colon; DU-145 prostate; K-562 leukemia; MALME-3M melanoma; MDA-MB-231 breast; RXF 393 renal; SF-268 CNS; SF-295 CNS; SF-539 CNS; UACC-257 melanoma; M14 melanoma; A549/ATCC NSCLC.
Experiment in all cases: NCI-60 one-dose screen, 48 h (100 = growth as untreated, 0 = no growth, -100 = all killed)
Conditions in all cases: 10 µM unless noted

As to `O=S(=O)(NCCNc1nccc(-c2c(-c3cccc(O)c3)nc3occn23)n1)c1ccc(C(F)(F)F)cc1`, the growth with NCI-H23 lung was 102%; in the assay with NCI-H226 lung, 106%; in the assay on NCI-H322M lung, 108%; in the assay on HOP-62 NSCLC, 107%; in the assay on NCI-H460 lung, 94.9%; with HOP-92 NSCLC, 92.6%. The growth is 94.6% with NCI-H522 lung; 101% in the assay with 786-0 renal; 44.1% in the assay with COLO 205 colon; 108% in the assay with DU-145 prostate; 97.2% in the assay with K-562 leukemia; 7.76% (active) in the assay with MALME-3M melanoma. The growth in the assay with MDA-MB-231 breast is 90.7%; with RXF 393 renal, 101%; in the assay with SF-268 CNS, 97.3%; in the assay on SF-295 CNS, 107%; in the assay on SF-539 CNS, 114%; in the assay with UACC-257 melanoma, 61.1%. The growth with M14 melanoma is 38.9%.
As to `CCCCCN1C=C/C(=C\C(=O)N(C)c2ccc(Oc3ccccc3)cc2)c2ccccc21`, the growth with NCI-H23 lung was 68.4%; in the assay on NCI-H226 lung, 79.1%; with NCI-H322M lung, 89.8%; in the assay on HOP-62 NSCLC it was 87.4%; with NCI-H460 lung it was 92%; in the assay with HOP-92 NSCLC, 47.7%. For the same compound, the growth was 82.3% in the assay with A549/ATCC NSCLC; 89.7% in the assay on 786-0 renal; 81.6% in the assay with COLO 205 colon; 103% with DU-145 prostate; 48.8% in the assay with K-562 leukemia; 83.7% with MALME-3M melanoma. Further, the growth in the assay on MDA-MB-231 breast is 76.9%; in the assay with RXF 393 renal, 85.8%; in the assay on SF-268 CNS, 87.8%; with SF-295 CNS, 81.1%; in the assay on SF-539 CNS it was 92.8%; in the assay with UACC-257 melanoma, 74.2%. For the same compound, the growth in the assay on M14 melanoma is 94.1%.
For `Fc1ccc2c(-c3cncn3CCc3ccccc3)c[nH]c2c1`, the growth was 86.2% in the assay with NCI-H23 lung; 75.9% in the assay on NCI-H226 lung; 91.8% in the assay on NCI-H322M lung; 87.4% in the assay with HOP-62 NSCLC; 92.7% in the assay on NCI-H460 lung; 65% in the assay with HOP-92 NSCLC. Further, the growth in the assay on NCI-H522 lung is 82%; in the assay on COLO 205 colon, 101%; with DU-145 prostate, 104%; with K-562 leukemia, 74.6%; in the assay on MALME-3M melanoma it was 91.4%; with MDA-MB-231 breast, 87.8%. The growth in the assay on RXF 393 renal was 79.6%; in the assay with SF-268 CNS it was 83.9%; in the assay on SF-295 CNS, 83.5%; with SF-539 CNS, 94.6%; with UACC-257 melanoma, 94.6%; in the assay on M14 melanoma, 90.8%.
Take `O=C(CCN1CCCC1)Nc1ccc2c(NCCCCc3ccccc3)c3ccccc3nc2c1`: the growth in the assay on NCI-H23 lung is -57.9% (active); in the assay on NCI-H226 lung it was 63.1%; in the assay on NCI-H322M lung, -24.8% (active); with HOP-62 NSCLC it was -46.6% (active); in the assay with NCI-H460 lung it was -69% (active); in the assay on HOP-92 NSCLC it was -2.02% (active). For the same compound, the growth with NCI-H522 lung was -38.7% (active); with 786-0 renal, 15%; with COLO 205 colon, -47.1% (active); with DU-145 prostate, -61.8% (active); in the assay on K-562 leukemia, -31.2% (active); in the assay with MALME-3M melanoma it was -88.7% (active). The growth with MDA-MB-231 breast is -74.9% (active); with RXF 393 renal, 7.61% (active); with SF-268 CNS, -73.2% (active); with SF-295 CNS, 43.4%; in the assay on SF-539 CNS, -70.3% (active); with UACC-257 melanoma it was -60.8% (active). Also, in the assay on M14 melanoma, the growth was -72.6% (active).
For the compound `CCCCCCNC(=O)Oc1ccc(/C(=C(\C)c2ccccc2)c2ccc(OCCN3CCCCC3)cc2)cc1`, the growth in the assay on NCI-H23 lung was 68.7%; in the assay on NCI-H226 lung, 93.8%; in the assay with NCI-H322M lung, 80.5%; in the assay on HOP-62 NSCLC, 75.4%; with NCI-H460 lung, 41%; in the assay on HOP-92 NSCLC it was 64.1%. Besides, the growth is 71.8% in the assay on NCI-H522 lung; 16.3% with 786-0 renal; 5.73% (active) in the assay on COLO 205 colon; 82.8% with DU-145 prostate; 4.69% (active) in the assay with K-562 leukemia; 34.2% in the assay with MALME-3M melanoma. Further, the growth is 78.1% in the assay with MDA-MB-231 breast; 47.6% with RXF 393 renal; 68.3% in the assay on SF-268 CNS; 35.4% in the assay with SF-295 CNS; 23.3% in the assay with SF-539 CNS; -0.337% (active) with UACC-257 melanoma. Moreover, the growth in the assay with M14 melanoma was -22.9% (active).
As for `COC(=O)C(CC=O)C(=O)C(=O)Nc1cccc(C(F)(F)F)c1` (stereo not given), the growth is 101% in the assay with NCI-H23 lung; 98.7% in the assay with NCI-H226 lung; 97.3% in the assay with NCI-H322M lung; 82.2% in the assay with HOP-62 NSCLC; 98.6% in the assay with NCI-H460 lung; 95.1% in the assay with HOP-92 NSCLC. In addition, the growth is 87.2% with NCI-H522 lung; 107% with 786-0 renal; 110% in the assay on COLO 205 colon; 110% in the assay with DU-145 prostate; 113% in the assay on MALME-3M melanoma; 90.2% in the assay on MDA-MB-231 breast. The growth was 103% in the assay with RXF 393 renal; 95% with SF-268 CNS; 110% in the assay on SF-295 CNS; 99.9% in the assay on SF-539 CNS; 66.5% in the assay with UACC-257 melanoma; 106% in the assay on M14 melanoma.
On to `CCCCCN1C=C/C(=C\C(=O)n2ccc3ccccc32)c2ccccc21`, for which the growth in the assay on NCI-H23 lung was 77%; in the assay on NCI-H226 lung it was 70.3%; in the assay on NCI-H322M lung, 87.7%; in the assay on HOP-62 NSCLC it was 81.9%; in the assay on NCI-H460 lung it was 91%; in the assay on HOP-92 NSCLC it was 83.3%. Also, the growth in the assay on NCI-H522 lung is 77%; in the assay on 786-0 renal, 94.8%; in the assay with COLO 205 colon it was 89.4%; in the assay on DU-145 prostate it was 101%; with K-562 leukemia it was 75%; with MALME-3M melanoma it was 81.7%. The growth with MDA-MB-231 breast was 93.2%; with RXF 393 renal, 103%; in the assay with SF-268 CNS, 92.5%; with SF-295 CNS, 87.7%; with SF-539 CNS, 102%; in the assay with UACC-257 melanoma it was 97.9%. Also, the growth with M14 melanoma was 92%.
Consider `CCc1c(Cl)nc(N)nc1Nc1ccc(C)c(C)c1`, for which the growth with NCI-H23 lung was 96.9%; in the assay on NCI-H226 lung it was 83.5%; in the assay on NCI-H322M lung, 110%; in the assay on HOP-62 NSCLC, 92.7%; in the assay with NCI-H460 lung, 80.7%; in the assay on HOP-92 NSCLC, 112%. Also, the growth is 99.3% with A549/ATCC NSCLC; 101% in the assay with 786-0 renal; 106% in the assay with COLO 205 colon; 99.5% in the assay with DU-145 prostate; 96.5% in the assay on K-562 leukemia; 100% with MALME-3M melanoma. In addition, the growth in the assay on MDA-MB-231 breast is 97.3%; with RXF 393 renal, 93.9%; with SF-268 CNS it was 97.9%; with SF-295 CNS, 93.2%; with SF-539 CNS, 100%; in the assay with UACC-257 melanoma, 105%. Also, the growth in the assay with M14 melanoma is 104%.
